We go through 6 molecules from PubChem BioAssay (Tox21).

Each structure is given as a SMILES string. “And” between values parts separate entries of the source, which are not always exact repeats. Equal entries are not always repeated. Unmarked numbers belong to inactive results. Records with an inconclusive call do not appear. The source made the active and inactive calls. Unless noted, the call rests on the fitted dose curve; in most records, active means well fitted curve in the direction sought with a large enough effect in the repeat runs; inconclusive means weak or mixed curves; inactive means no such curve, though single readings can be large; an effect the other way counts as inactive or inconclusive.

A short description of assay [1]: qHTS assay for small molecule agonists of the p53 signaling pathway (AID 651631; calls by dose curve; further: nearly all actives have a fitted effect of over 15% in size). In outline:
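p53RE-bla HCT-116 cells; compounds 16 h, 37 °C; LiveBLAzer B/G FRET substrate 2 h RT; fluorescence intensity read-out, qHTS format.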

The nature of assay [2]: qHTS assay for small molecules that induce genotoxicity in human embryonic kidney cells expressing luciferase-tagged ATAD5 (AID 651632). Further: nearly all actives have a fitted effect of over 15% in size. The essentials: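 HEK293T cells carrying a luciferase reporter tagged to ATAD5 were exposed to compound or DMSO vehicle for 16 hr at 37C, 5% CO2. Amplite was added, and after 30 min at room temperature luciferase activity was read as a marker of ATAD5 induction.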
In general terms: qHTS replaces the single test concentration by a dilution series.

Assay [3] in a line: qHTS assay for small molecule agonists of the p53 signaling pathway - cell viability (AID 651633; calls by dose curve;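 further: p53RE-bla HCT reporter cells with a stable beta-lactamase p53 reporter; series mostly up to about 83 µM; nearly all actives have a fitted effect of over 30% in size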). In outline: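 Viability counter-read: CellTiter-Glo luminescence (30 min, room temperature) in the same p53RE-bla plates. These plates had been exposed to compounds for 16 h at 37 C.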
Assay [4] can be described thus: qHTS assay for small molecules that induce genotoxicity in human embryonic kidney cells expressing luciferase-tagged ATAD5 - cell viability (AID 651634; calls by dose curve; further: nearly all actives have a fitted effect of over 25% in size). In outline: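 HEK293T cells expressing luciferase-tagged ATAD5 were exposed to compound or DMSO for 15.5 hr at 37C, 5% CO2. Viability was then read as live-cell protease activity by CellTiter-Fluor fluorescence after 30 min at 37C.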

The nature of assay [5]: qHTS assay for small molecule disruptors of the mitochondrial membrane potential - cell viability (AID 720634; calls by dose curve;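 further: human HepG2 liver cancer cells; series mostly up to about 83 µM; nearly all actives have a fitted effect of over 20% in size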). In outline:
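HepG2 cells seeded overnight at 37 C, then exposed to compound or DMSO for 1 hr at 37 C, 5% CO2. m-MPI dye added, then CellTiter-Glo for 30 min at room temperature; viability read as ATP luminescence.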

A short description of assay [6]: qHTS assay to test for compound auto fluorescence at 590 nm (red) in HepG2 cells (AID 720674). The essentials: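 We screened compounds on adherent HepG2 cells, incubating them for an hour at 37 C in 5% CO2 before reading emission at 590 nm under 540 nm excitation; values reflect equivalence to Rose Bengal sodium fluorescence.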
Assay [7] is described as follows: qHTS assay to test for compound auto fluorescence at 535 nm (green) in HepG2 cells (AID 720675).
The nature of assay [8]: qHTS assay to test for compound auto fluorescence at 460 nm (blue) in HEK293 cells (AID 720678). The essentials:
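Auto fluorescence in the blue band was quantified as triamterene equivalency. HEK293 cells were seeded at 2,000/well, dosed after a 4-5 hr attachment, and kept overnight at 37C before the 405/460 nm reading.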

Assay [9] is described as follows: qHTS assay to test for compound auto fluorescence at 590 nm (red) in HEK293 cells (AID 720679). In outline: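 Autofluorescence equivalency to Rose Bengal sodium, 540/590nm, in HEK293 cells exposed overnight to 23 nL compound per well.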
Assay [10] can be described thus: qHTS assay to test for compound auto fluorescence at 535 nm (green) in HEK293 cells (AID 720680).
A short description of assay [11]: qHTS assay to test for compound auto fluorescence at 460 nm (blue) in HEK293 cell free culture (AID 720681). The essentials: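 Blue fluorescence (Ex 405/Em 460 nm, triamterene-equivalent) was read immediately after pin transfer of compound or DMSO into medium (DMEM, 10% FBS) without cells.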
A short description of assay [12]: qHTS assay to test for compound auto fluorescence at 590 nm (red) in HEK293 cell free culture (AID 720683). In outline: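 Red-channel autofluorescence of compounds in culture medium (DMEM, 10% FBS), no cells, measured at 540/590 nm. Rose Bengal sodium is the reference fluorophore for equivalence.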
Assay [13] in a line: qHTS assay to test for compound auto fluorescence at 590 nm (red) in HepG2 cell free culture (AID 720684). The essentials:
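Steps: dispense MEM/10% FBS medium, no cells; pin compound or DMSO vehicle; read red channel, Ex/Em 540/590 nm. Output given as Rose Bengal sodium equivalents.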

Assay [14] in a line: qHTS assay to test for compound auto fluorescence at 460 nm (blue) in HepG2 cell free culture (AID 720685). The essentials:
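Compound (23 nL) or DMSO pinned into cell-free MEM with 10% FBS; blue fluorescence read at 405/460 nm excitation/emission, expressed as auto-fluorescence equivalency to triamterene.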

A short description of assay [15]: qHTS assay to test for compound auto fluorescence at 535 nm (green) in HepG2 cell free culture (AID 720686).
The nature of assay [16]: qHTS assay to test for compound auto fluorescence at 460 nm (blue) in HepG2 cells (AID 720687). The essentials:
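Blue-channel autofluorescence (Ex/Em 405/460 nm, triamterene-equivalent) was measured after 1 hr compound exposure at 37 C, 5% CO2. Cells were HepG2, plated overnight at 37 C in MEM plus 10% FBS.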

Assay [17] deals with Glucocorticoid receptor (Homo sapiens) (UniProt P04150). The assay can be described thus: qHTS assay to identify small molecule agonists of the glucocorticoid receptor (GR) signaling pathway (AID 720691; active means well fitted activation curve with a large enough effect in the signal ratio in the repeat runs, not every such curve was filed as active; the % refers to the signal ratio). The essentials:
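GR-bla HeLa cells (beta-lactamase reporter under glucocorticoid response element) were plated 4 h at 37 C/5% CO2, given compounds in DMSO, and incubated 18 h at 37 C. LiveBLAzer B/G FRET substrate was added for 2 h at room temperature, then fluorescence intensity read.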

The target is the same in assay [18]. Briefly: qHTS assay to identify small molecule antagonists of the glucocorticoid receptor (GR) signaling pathway (AID 720692; active means well fitted inhibition curve with a large enough effect in the signal ratio in the repeat runs, not every such curve was filed as active; the % refers to the signal ratio; further: potency means the concentration at half of the fitted maximal effect). The essentials:
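GR-bla HeLa cells (beta-lactamase reporter under glucocorticoid response element) were pre-plated 4 h at 37 C, treated with compounds plus 5 nM dexamethasone (final) for 18 h, then read by LiveBLAzer B/G FRET fluorescence after 2 h.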

A short description of assay [19]: qHTS assay for small molecule disruptors of the mitochondrial membrane potential (AID 720635). Further: potency means the concentration at half of the fitted maximal effect. The essentials: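 Mitochondrial membrane potential tracked with Mito-MPS dye, red aggregates (ex 540/em 590 nm) against green monomers (ex 490/em 535 nm). Compound treatment 1 hr at 37C, dye 30 min in HepG2.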
Assay [20] is described as follows: qHTS assay to test for compound auto fluorescence at 535 nm (green) in HEK293 cell free culture (AID 720682). The essentials:
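Cell-free medium (DMEM, 10% FBS) receives compound or DMSO by pintool. Plate read directly at Ex 485/Em 535 nm. Signal converted to fluorescein equivalency.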
On the % scale 0 is the no-effect control and ±100 the full control effect.

Sequence of Glucocorticoid receptor (Homo sapiens) (P04150 whole entry, looked up): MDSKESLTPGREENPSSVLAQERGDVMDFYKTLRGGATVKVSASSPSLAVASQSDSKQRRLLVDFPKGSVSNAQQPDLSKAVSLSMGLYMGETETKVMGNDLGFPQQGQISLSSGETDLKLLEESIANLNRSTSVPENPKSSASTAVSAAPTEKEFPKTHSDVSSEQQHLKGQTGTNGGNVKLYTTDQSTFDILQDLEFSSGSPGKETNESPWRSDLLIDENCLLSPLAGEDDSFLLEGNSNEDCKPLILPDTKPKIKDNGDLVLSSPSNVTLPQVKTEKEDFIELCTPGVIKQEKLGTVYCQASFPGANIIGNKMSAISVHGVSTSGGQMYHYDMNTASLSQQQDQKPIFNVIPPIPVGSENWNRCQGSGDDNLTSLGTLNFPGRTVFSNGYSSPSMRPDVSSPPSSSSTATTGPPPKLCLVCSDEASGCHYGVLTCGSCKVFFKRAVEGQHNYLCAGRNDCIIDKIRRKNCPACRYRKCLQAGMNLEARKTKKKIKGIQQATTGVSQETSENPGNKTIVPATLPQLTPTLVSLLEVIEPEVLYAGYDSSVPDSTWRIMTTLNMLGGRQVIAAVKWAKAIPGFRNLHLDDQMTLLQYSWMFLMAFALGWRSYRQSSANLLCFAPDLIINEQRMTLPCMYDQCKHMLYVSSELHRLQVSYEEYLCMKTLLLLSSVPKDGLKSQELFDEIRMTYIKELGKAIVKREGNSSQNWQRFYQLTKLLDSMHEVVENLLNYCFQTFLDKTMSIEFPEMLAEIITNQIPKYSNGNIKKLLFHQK

On to `CC(C)=CCC/C(C)=C\CO`, for which the Potency result in assay [1], in assay [2], in assay [3], in assay [4], in [5] and in assay [6] was “inactive” each time. For the same molecule, the Potency result in assay [7], in assay [9], in assay [10], in assay [12], in assay [13] and in assay [15] was “inactive” throughout. Moreover, the Potency result in [17] and in assay [18] was “inactive” in each case. For the same molecule, the call in assay [8], in assay [11], in assay [14] and in assay [16] was inactive.

With `OCCO`, the Potency result in [1], in assay [2], in [3], in assay [4], in assay [5] and in [19] was “inactive” each time. Also, the Potency entry in assay [6], in assay [7], in [9], in [10], in assay [20] and in assay [12] was “inactive” throughout. For the same molecule, the Potency entry in assay [13] and in assay [15] was “inactive” each time. In addition, the outcome in assay [11], in assay [14] and in assay [16] was inactive.

As to `CN(C)c1nc(N(C)C)nc(N(C)C)n1`, the Potency result in assay [1], in assay [2], in assay [3], in assay [4], in [5] and in [19] was “inactive” in each case. The Potency result in assay [17] and in [18] was “inactive” each time. For the same molecule, in assay [6], the fluorescence, relative to Rose Bengal was 0.105% [at 18.6 µM] and 0.0838% [at 3.72 µM]. Besides, the fluorescence, % of fluorescein control in [7] was -0.0062% [at 18.6 µM] and 0.0151% [at 3.72 µM]; in assay [15] it was -0.0261% [at 18.6 µM] and -0.0181% [at 3.72 µM]. In addition, the fluorescence, % of fluorescent control in assay [9] is 0.0163% [at 18.6 µM] and 0.505% [at 3.72 µM]; in [11], 0.0543% [at 18.6 µM] and 0.0026% [at 3.72 µM]; in [12], -0.0465% [at 18.6 µM] and -0.254% [at 3.72 µM]; in assay [14] it was 0.0368% [at 18.6 µM] and -0.0793% [at 3.72 µM]; in assay [16] it was 0.0942% [at 18.6 µM] and -0.004% [at 3.72 µM]. In addition, the fluorescence, % of fluorescein in assay [10] was 0.0818% [at 18.6 µM] and -0.032% [at 3.72 µM]. Also, the fluorescence, % of Rose Bengal in assay [13] is 0.0258% [at 18.6 µM] and 0.364% [at 3.72 µM].

`C[C@]12CC[C@H]3[C@@H](CCC4=CC(=O)CC[C@@]43C)[C@@H]1CC[C@@H]2C(=O)CO`: the Potency entry in assay [1], in assay [2], in assay [3], in assay [4], in assay [5] and in assay [19] was “inactive” in each case. Moreover, the Potency entry in assay [6], in assay [7], in assay [9], in assay [10], in [20] and in [12] was “inactive” each time. The Potency result in [13], in [15] and in assay [17] was “inactive” each time. Further, the call in assay [11], in assay [14] and in assay [16] was inactive. The Potency in assay [18] is 811 nM (active) and 977 nM (active).

For `CN1C(C(=O)Nc2ccccn2)=C(O)c2ccccc2S1(=O)=O`, the Potency entry in assay [1], in [2], in assay [3], in assay [4], in [5] and in [6] was “inactive” in each case. For the same molecule, the Potency entry in assay [7], in [9], in [10], in [12], in assay [13] and in assay [15] was “inactive” in each case. The Potency entry in assay [17] and in assay [18] was “inactive” each time. Further, in assay [19], the Potency was 5.69 µM (active) and 4.9 µM (active). Moreover, the call in [8], in [11], in [14] and in assay [16] was inactive.

Turning to `C=C(C)C1CC=C(C)CC1` (stereo not given), the Potency result in [1], in assay [2], in [3], in assay [4], in [6] and in assay [7] was “inactive” each time. The Potency entry in [9], in assay [10], in assay [12], in assay [13] and in assay [15] was “inactive” throughout. Also, the outcome in [8], in assay [11] and in [14] was inactive.
